Experiment [1] is described as follows: P-glycoprotein substrates identified in KB-8-5-11 adenocarcinoma cell line, qHTS therapeutic library screen (AID 1346987). For activity change, negative = cytotoxicity: series mostly up to about 44 µM. Note: nearly all actives have a fitted effect of over 65% in size. Put shortly:
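Luminescence from CellTiter-Glo, read 5 min after addition, quantified survival of KB-8-5-11 (P-gp-overexpressing) cells exposed to compounds for 72 h. AC50 was derived from concentration-response curves.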
(In qHTS, concentration-response curves come from the screen itself.)

Experiment [2] has as its system Zika virus NS2B-NS3 protease (linked construct). Nature of the experiment: Primary screen NINDS Rhodamine qHTS for Zika virus inhibitors (AID 1347160). Note: nearly all actives have a fitted effect of over 55% in size. Summed up: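 Single-chain NS2B-NS3 protease, 25 nM, pH 8.0; compounds preincubated 15 min. Activity: Rhodamine110 release from 1.5 microM substrate over 15 min, room temperature, data fitted to 4-parameter Hill.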

Results filed as inconclusive are left out. Where a call stands in place of a potency, no number is given. Unmarked numbers belong to inactive results. The source made the active and inactive calls. Calls come from the whole dose curve; as a rule, active = well fitted curve in the direction sought with a large enough effect; inconclusive = small, poorly fitted or top-dose-only effect, or another doubt; inactive = no such curve, though single readings can be large; an effect the other way counts as inactive or inconclusive.

`C=CC(C)(O)CCC1C(C)(O)CCC2C(C)(C)CCCC21C` (centres undefined): the Potency result in experiment [1] and in experiment [2] was “inactive” throughout.
With `CCC(C)/C=C(C)/C=C/C1=CC2=C(Cl)C(=O)C(C)(OC(C)=O)C(=O)C2=CN1C(CCCN=C(N)N)C(=O)O` (centres undefined), the Potency result in experiment [1] and in experiment [2] was “inactive” each time.
On to `C[C@@H]1O[C@@H](OC2C(O[C@H]3[C@H](O[C@H]4CC[C@@]5(C)C(CC[C@]6(C)C5CC=C5C7CC(C)(C)CC(O)[C@]7(C)CC[C@]56C)C4(C)C)O[C@H](C(=O)O)[C@@H](O)[C@@H]3O)OC(CO)C(O)C2O)[C@H](O)[C@H](O)[C@H]1O` (some centres undefined), for which the activity change, negative = cytotoxicity in experiment [1] was 3.3% [at 9.29 µM]. Also, the Potency result in experiment [2] was “inactive”.
Take `O=C(Cn1c2ccccc2c2nc3n(c(=O)c21)CCS3)N1CCCC1`: the Potency result in experiment [1] and in experiment [2] was “inactive” in each case.
As to `CC1=C[C@H]2[C@@H](CC1=O)[C@H](C)C[C@H](O)[C@H]2C(C)C`, the Potency result in experiment [1] and in experiment [2] was “inactive” in each case.
For `CC(=O)OC1C(O)/C(C)=C\C2C(OC(=O)c3ccccc3)C(C)CC2(OC(C)=O)C(OC(C)=O)C(C)/C=C/C(C)(C)C1OC(C)=O` (centres undefined), the Potency result in experiment [1] and in experiment [2] was “inactive” each time.
On to `CC1(C)CCC[C@]2(C)C1CC=C(CO)[C@H]2CC/C(=C/CO)CO` (some centres undefined), for which the Potency result in experiment [1] and in experiment [2] was “inactive” in each case.
`C/C=C/C=C/C(=O)OC1CC/C=C/C(O)C(O)C(CCC)OC1=O` (centres undefined): the Potency result in experiment [1] and in experiment [2] was “inactive” throughout.
`CC[C@H](NC(=O)c1c(O)c(-c2ccccc2)nc2ccccc12)c1ccccc1`: the Potency result in experiment [1] and in experiment [2] was “inactive” in each case.
With `O=C(O)Cn1nnc(-c2ccc(CN(CCCCOc3ccc(CN4CCCC4)cc3)CCc3ccccc3)cc2)n1`, the Potency result in experiment [1] and in experiment [2] was “inactive” in each case.
Regarding `COc1c(C)c(OCC=C(C)C)cc2c1COC2=O`, the Potency entry in experiment [1] and in experiment [2] was “inactive” each time.
As to `O=C(Nc1cc(-c2ccccc2)nn1-c1ccccc1F)c1ccc([N+](=O)[O-])cc1`, the Potency result in experiment [1] and in experiment [2] was “inactive” each time.
In the case of `CC(C)CC(=O)OC[C@@]1(O)C[C@@]23CC[C@H]4[C@@](C)(CCC[C@@]4(C)C(=O)O)[C@@H]2CC[C@@H]1C3`, the Potency result in experiment [1] and in experiment [2] was “inactive” in each case.
Take `CC(O)C(=O)/C=C/C=C/C(=O)OC1C=C2COC(=O)C2(O)C2(C)CCCC(C)(C)C12` (centres undefined): the Potency result in experiment [1] and in experiment [2] was “inactive” in each case.
For `C[C@]12CC[C@@H]3c4ccc(O)cc4CC[C@H]3[C@@H]1C[C@@H](O[C@@H]1O[C@H](C(=O)O)[C@@H](O)[C@H](O)[C@H]1O)[C@@H]2O`, the Potency result in experiment [1] and in experiment [2] was “inactive” each time.
In the case of `C[C@H]1CCN2C[C@]34C[C@@]5(C(=O)Nc6c5ccc5c6OC=CC(C)(C)O5)C(C)(C)C3C[C@]12C(=O)N4C` (some centres undefined), the Potency entry in experiment [1] and in experiment [2] was “inactive” in each case.
Turning to `C[C@@H]1O[C@@H](O[C@H]2[C@@H]3C=CO[C@@H](O[C@@H]4O[C@H](CO)[C@@H](O)[C@H](O)[C@H]4O)[C@@H]3[C@@]3(CO)O[C@@H]23)[C@H](O)[C@H](OC(=O)/C=C/c2ccc(O)c(O)c2)[C@H]1O`, the Potency result in experiment [1] and in experiment [2] was “inactive” each time.
Turning to `COC(=O)c1ccccc1O[C@@H]1O[C@H](CO[C@@H]2OC[C@@H](O)[C@H](O)[C@H]2O)[C@@H](O)[C@H](O)[C@H]1O`, the Potency entry in experiment [1] and in experiment [2] was “inactive” in each case.
As for `CC/C=C\CC1C(CC(=O)O)CCC1OC1OC(CO)C(O)C(O)C1O` (centres undefined), the Potency result in experiment [1] and in experiment [2] was “inactive” throughout.
As for `C=C1C(O)CC2C(C(=O)O)=COC(OC3OC(CO)C(O)C(O)C3OC(=O)/C=C\c3ccc(O)cc3)C12` (centres undefined), the Potency entry in experiment [1] and in experiment [2] was “inactive” throughout.
`CC(=O)OCC1=CCC2C(C)(C)CCCC2(C)C12CCC(C)(CC(=O)O)O2` (centres undefined): the Potency entry in experiment [1] and in experiment [2] was “inactive” each time.
Turning to `CC(=O)c1c(C)cccc1O[C@@H]1O[C@H](CO)[C@@H](O)[C@H](O)[C@H]1O`, the Potency result in experiment [1] and in experiment [2] was “inactive” throughout.
Take `C=C1CC/C=C(/CO)C(=O)C[C@@H]2[C@@H]1C[C@@]2(C)COC(C)=O`: the Potency entry in experiment [1] and in experiment [2] was “inactive” throughout.
Consider `O=C(N[C@@H]1CC[C@@H](c2cccc(F)c2F)CN(CC(F)(F)F)C1=O)N1CCC(n2c(=O)[nH]c3ncccc32)CC1`, for which the Potency result in experiment [1] and in experiment [2] was “inactive” in each case.
`C[C@@H]1O[C@@H](O[C@H]2[C@H](O)[C@@H](O)[C@H](OC(=O)[C@]34CCC(C)(C)C[C@H]3C3=CCC5[C@@]6(C)CC[C@H](O[C@@H]7O[C@H](C(=O)O)[C@@H](O)[C@H](O)[C@H]7O)C(C)(C)C6CC[C@@]5(C)[C@]3(C)CC4)O[C@@H]2CO)[C@H](O)[C@H](O)[C@H]1O` (some centres undefined): in experiment [1], the outcome was “inactive [at 9.29 µM]”. Further, in experiment [2], the Potency result is “inactive”.
Regarding `COc1ccc(-n2c(=O)[nH]c3cc(C(=O)NCc4ccc(Cl)cc4)sc3c2=O)nc1OC`, the Potency entry in experiment [1] and in experiment [2] was “inactive” in each case.
As to `C/C=C/C=C/C1=C2C(=O)C3(C)C4C(C(=O)CC(O)/C=C/C)=C(O1)C1(C)C2C2(C)OC1(O)C4(C)OC23O` (centres undefined), the Potency entry in experiment [1] and in experiment [2] was “inactive” throughout.
For `COC(=O)[C@H](c1ccccc1Cl)N1CCC2SC(=O)C=C2C1` (some centres undefined), the Potency entry in experiment [1] and in experiment [2] was “inactive” each time.
Regarding `C=C1CC[C@@H]2[C@](C)(CO)[C@H](O[C@@H]3O[C@H](CO)[C@@H](O)[C@H](O)[C@H]3O)CC[C@@]2(C)[C@@H]1C/C=C1/C(=O)OC[C@H]1O`, the Potency entry in experiment [1] and in experiment [2] was “inactive” throughout.
As to `C[C@@H]1CC[C@]2(C(=O)O)CC[C@]3(C)C(=CCC4[C@@]5(C)C[C@@H](O)[C@H](O)[C@@](C)(CO)C5CC[C@]43C)C2[C@H]1C` (some centres undefined), the Potency result in experiment [1] and in experiment [2] was “inactive” in each case.
As to `CC(O)/C=C/C1(O)C(C)C(O)C(O[C@@H]2O[C@H](CO)[C@@H](O)[C@H](O)[C@H]2O)CC1(C)C` (some centres undefined), the Potency entry in experiment [1] and in experiment [2] was “inactive” throughout.
Regarding `C/C1=C\CC[C@]2(C)O[C@H]2C(=O)c2c(C)coc2C1`, the Potency result in experiment [1] and in experiment [2] was “inactive” in each case.

Values taken from PubChem BioAssay (NCATS).
